Source: PubChem
Most compounds without a hit are left out; they make up all but 10% or so of the library.
PLK1 PBD block – qHTS for Inhibitors of PLK1-PDB (polo-like kinase 1 - polo-box domain): Primary Screen | Serine/threonine-protein kinase PLK1 (Homo sapiens), P53350 | Plk1 PBD binding of FITC phosphopeptide, fluorescence polarization | Potency, µM, for inactives: max response, negative = inhibition, hits mostly inhibitors | 2.8% of 360,000 active | AID 720504, 2013; note: potency is the fitted concentration of half-maximal effect; series mostly up to about 57 µM; nearly all actives have a fitted effect of over 65% in size
Mm-Cpn inhibitor – Inhibitors of TCP-1 ring complex (TRiC) of Methanococcus maripaludis (MmCpn): qHTS; Chaperonin Mm-Cpn (Methanococcus maripaludis); purified Mm-Cpn ATPase, ADP Transcreener TR-FRET; Potency, µM (highest dose often 76.9 µM), without a hit: top-dose activity, negative = inhibition, most hits filed as inhibitors; 0.031% of 330,000 active; note: potency is the fitted concentration of half-maximal effect; nearly all actives have a fitted effect of over 80% in size
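Inhibition of chaperonin ATP hydrolysis is measured as reduced ADP production, detected by competitive TR-FRET in which signal falls with ADP. Final enzyme 25 nM and ATP 10 uM, reacted 30 min at 37°C.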
G9a inh – qHTS Assay for Inhibitors of Histone Lysine Methyltransferase G9a; G9a H3K9 monomethylation, AlphaScreen, 2 h; 8.8% of 350,000 active; Potency, µM (top dose mostly 102 µM), inactives show at the top dose activity, negative = inhibition, hits mostly inhibitors; AID 504332, 2011; note: potency is the fitted concentration of half-maximal effect; nearly all actives have a fitted effect of over 75% in size
Target sequence (Q96KQ7 913-1193 limits assumed): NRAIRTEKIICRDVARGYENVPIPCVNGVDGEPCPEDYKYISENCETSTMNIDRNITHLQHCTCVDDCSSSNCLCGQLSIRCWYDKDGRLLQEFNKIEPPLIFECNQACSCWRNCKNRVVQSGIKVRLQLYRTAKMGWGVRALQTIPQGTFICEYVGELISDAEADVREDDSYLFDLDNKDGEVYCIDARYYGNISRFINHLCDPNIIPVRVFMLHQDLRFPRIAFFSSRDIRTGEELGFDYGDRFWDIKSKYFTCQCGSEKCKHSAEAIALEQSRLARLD
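Methyltransferase reactions run at room temperature for 2 h (20 nM enzyme, 500 nM biotin-H3K9 peptide, 20 uM SAM) after a 15 min compound preincubation; product detected by AlphaScreen beads and anti-H3K9me1 antibody.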
CCT chaperon mod – High-Throughput Screening for Modulators of Cytosolic Chaperonin Activity | activity change, % (concentration not given with the values), hits read low | 0.3% of 360,000 active | AID 651819, 2012 | purified chaperonin ATPase assay, HTRF ADP detection, 30 min; in the data active = activity change below about -30%
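TRiC at 40 or 20 nM final (batch-dependent) in 30 mM Tris pH 7.4, 100 mM KCl, 5 mM MgCl2, 1 mM DTT, with compound at single 76 uM and 10 uM ATP, 30 min at 37 deg C. ADP detected by HTRF Transcreener, 665/615 ratio.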
VDR inhibitor – Inhibitors of the vitamin D receptor (VDR): qHTS; 0.93% of 400,000 active; AID 504847, 2011; Vitamin D3 receptor (Homo sapiens), P11473; VDR-SRC2-3 peptide fluorescence polarization, 2 h; Potency, µM, for inactives: max response, negative = inhibition, actives largely listed as inhibitors; note: potency is the fitted concentration of half-maximal effect
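VDR–SRC2-3 interaction, FP format. Cmpds 23 nl via pintool, brief spin, 2 h ambient incubation.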
Sfp inh – qHTS Assay for Inhibitors of Bacillus subtilis Sfp phosphopantetheinyl transferase (PPTase); 4'-phosphopantetheinyl transferase ffp (Bacillus subtilis), Q9F4F7; 3.5% of 310,000 active; AID 1490, 2009; Biochemical Sfp PPTase activity, qHTS; Potency, µM, inactives show largest response in the series, negative = inhibition, actives largely listed as inhibitors;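 note: the enzyme is Sfp with the accession as filed and its product quenches rhodamine fluorescence; potency is the fitted concentration of half-maximal effect; 0% = enzyme reaction without inhibitor and -100% = no enzyme wells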
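Step 1, compound plus 15 nM Sfp-PPTase, 15 min, room temperature. Step 2, add rhodamine-CoA (5 uM) and BHQ-2-YbbR (12.5 uM). Step 3, read 525/598 nm fluorescence at 0 and 30 min.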
An asterisk follows results filed as active; [ ] = remark or other dose. Unless noted, calls come from the whole dose curve; as a rule, active = well fitted curve in the direction sought with a large enough effect; inconclusive = small, poorly fitted or top-dose-only effect, or another doubt; inactive = no such curve, though single readings can be large; an effect the other way counts as inactive or inconclusive. Unless noted, % is set by controls: 0 for no effect and ±100 for the full control effect.

What do the screens show for `Cc1cc2c(nc1C)CCCN2C[C@@H](O)CN1CCN(C)CC1`?
Sfp inh: -10.5%

How did CN1C(=O)Cc2cc(S(=O)(=O)N3CCN(c4cccc(Cl)c4)CC3)ccc21 do in these assays?
PLK1 PBD block: -2.6%; Mm-Cpn inhibitor: -0.2%; G9a inh: 45.5%[0.501 µM]; CCT chaperon mod: -1.8; VDR inhibitor: -5.8%; Sfp inh: -5.2%

What do the screens show for `COC(=O)c1cccc(-n2sc3ccccc3c2=O)c1`?
PLK1 PBD block: 2.67µM*; Mm-Cpn inhibitor: -1.8%; G9a inh: 7.7%[0.501 µM]; CCT chaperon mod: -0.7; VDR inhibitor: inconclusive

Results for COc1ccc(-c2cc(=O)c3cc(OC)ccc3[nH]2)cc1 ?
PLK1 PBD block: 9.8%; Mm-Cpn inhibitor: 2.9%; G9a inh: 79.4µM*; CCT chaperon mod: -1.5; VDR inhibitor: inconclusive; Sfp inh: 13.4%

How did CCCC(=O)N(Cc1cc(=O)[nH]c2ccccc12)c1ccccc1OC do in these assays?
PLK1 PBD block: -3.6%; Mm-Cpn inhibitor: -3.3%; G9a inh: 44.7µM*; CCT chaperon mod: -1.0; VDR inhibitor: -11.4%; Sfp inh: -8.3%

How did CCOC(=O)CC1C(=O)NCCN1C(=O)c1cc2c(=O)n3cccc(C)c3nc2s1 (configuration not stated) do in these assays?
PLK1 PBD block: -5.4%; Mm-Cpn inhibitor: -1.5%; G9a inh: inconclusive; CCT chaperon mod: 0.6; VDR inhibitor: 3.6%; Sfp inh: 8.2%

What do the screens show for `COc1ccc(OCC(O)CN(CC(O)COc2ccc(OC)cc2)c2cccc(O)c2)cc1` (configuration not stated)?
PLK1 PBD block: -12.2%; Mm-Cpn inhibitor: 0.4%; G9a inh: 50.1µM*; CCT chaperon mod: 0.1; VDR inhibitor: -13.3%; Sfp inh: 4.6%

Results for Cc1cc2cc(CN(Cc3ccco3)C(=O)NCc3ccccc3)c(=O)[nH]c2cc1C ?
PLK1 PBD block: -2.1%; Mm-Cpn inhibitor: -1.7%; G9a inh: 50.1µM*; CCT chaperon mod: -3.1; VDR inhibitor: 23.6%; Sfp inh: -13.0%

What do the screens show for `COC(=O)C1=C(C(=O)OC)SC(=C2C(=S)C(C)(C)N(C(=O)CC(C)C)c3ccccc32)S1`?
PLK1 PBD block: -14.5%; Mm-Cpn inhibitor: 3.4%; G9a inh: 7.94µM*; CCT chaperon mod: -2.5; VDR inhibitor: inconclusive; Sfp inh: inconclusive

What do the screens show for `COc1ccc(S(=O)(=O)Nc2cc([N+](=O)[O-])ccc2OC)cc1`?
PLK1 PBD block: -1.2%; Mm-Cpn inhibitor: -0.4%; G9a inh: -8.8%[59 µM]; CCT chaperon mod: -0.8; VDR inhibitor: -7.4%; Sfp inh: 10.2%

How did CC1CCCN(c2ncnc3c2nnn3C)C1 (configuration not stated) do in these assays?
G9a inh: 3.1%[59 µM]; VDR inhibitor: 18.7%

What do the screens show for `CCOc1ccc(CN2CCN(C(=O)c3ccco3)CC2)cc1`?
PLK1 PBD block: -6.3%; Mm-Cpn inhibitor: 1.7%; G9a inh: 31.6µM*; CCT chaperon mod: 1.2; VDR inhibitor: -21.5%; Sfp inh: -17.2%

What do the screens show for `Cc1ccc(S(=O)(=O)Nc2ccc(S(=O)(=O)Nc3cc(C)nc(C)n3)cc2)cc1`?
PLK1 PBD block: 2.2%; Mm-Cpn inhibitor: 0.1%; G9a inh: 10µM*; CCT chaperon mod: -0.2; VDR inhibitor: 13.5%; Sfp inh: -16.6%

Results for O=C(NCc1cccnc1)c1ccc(-c2cccc(Cl)c2Cl)o1 ?
PLK1 PBD block: -11.4%; Mm-Cpn inhibitor: -6.5%; CCT chaperon mod: 0.8; VDR inhibitor: -3.2%; Sfp inh: 15.8µM*
